Experimental data reported in publication PMC4336329 (PLoS ONE, 2015).
Screen size: about 310,000 compounds; about 14,000 (4.5%) showed an effect of 50% or more. The effect is printed as a negative number. This excerpt belongs to a sample that is enriched for strong results.

target: human ether-à-go-go-related gene (hERG) potassium channel (human, UniProt Q12809); experiment: primary screen, population patch clamp on CHO cells stably expressing hERG; higher = less effect of the substance
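Further: peak tail current of the secondary pulse compared with the same well before compound.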

Sequence of human ether-à-go-go-related gene (hERG) potassium channel (Q12809 whole entry, looked up): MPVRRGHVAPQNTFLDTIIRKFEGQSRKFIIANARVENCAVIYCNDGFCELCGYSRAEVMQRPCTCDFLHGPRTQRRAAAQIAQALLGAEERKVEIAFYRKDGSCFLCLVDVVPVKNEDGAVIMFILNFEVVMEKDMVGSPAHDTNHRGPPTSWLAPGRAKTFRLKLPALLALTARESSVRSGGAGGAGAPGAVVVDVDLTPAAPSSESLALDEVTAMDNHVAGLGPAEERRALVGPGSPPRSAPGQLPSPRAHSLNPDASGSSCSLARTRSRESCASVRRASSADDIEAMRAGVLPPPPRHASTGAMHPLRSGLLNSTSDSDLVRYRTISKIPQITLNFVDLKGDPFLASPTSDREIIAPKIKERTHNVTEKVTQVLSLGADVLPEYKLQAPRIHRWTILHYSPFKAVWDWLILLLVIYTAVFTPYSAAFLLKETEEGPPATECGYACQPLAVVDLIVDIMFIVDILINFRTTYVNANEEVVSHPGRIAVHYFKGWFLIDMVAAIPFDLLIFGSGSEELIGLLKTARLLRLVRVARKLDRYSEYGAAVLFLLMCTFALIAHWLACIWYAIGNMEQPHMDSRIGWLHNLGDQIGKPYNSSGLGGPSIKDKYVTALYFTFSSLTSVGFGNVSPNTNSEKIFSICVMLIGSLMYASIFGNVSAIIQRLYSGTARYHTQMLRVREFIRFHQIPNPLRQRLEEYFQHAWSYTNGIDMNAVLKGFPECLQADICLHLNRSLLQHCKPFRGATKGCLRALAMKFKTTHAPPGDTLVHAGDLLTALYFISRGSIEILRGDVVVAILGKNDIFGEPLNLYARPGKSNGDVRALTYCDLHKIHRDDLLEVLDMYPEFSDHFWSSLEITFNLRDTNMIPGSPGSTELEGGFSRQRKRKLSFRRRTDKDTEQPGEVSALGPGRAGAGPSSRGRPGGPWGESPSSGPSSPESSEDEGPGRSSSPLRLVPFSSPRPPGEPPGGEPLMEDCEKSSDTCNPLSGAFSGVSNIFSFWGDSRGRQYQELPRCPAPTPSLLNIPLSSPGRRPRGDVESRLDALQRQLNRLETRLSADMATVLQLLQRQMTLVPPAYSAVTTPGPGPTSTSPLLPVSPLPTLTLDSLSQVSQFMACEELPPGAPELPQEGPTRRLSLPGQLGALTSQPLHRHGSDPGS

Row | SMILES | hERG current change (%, negative = inhibition) at 10uM [%]
1 | Cc1ccc(OCC(=O)N2CCc3ccccc3C2)cc1 | -3.37
2 | CCOC(=O)c1cc2nc(-c3ccccc3)cc(C)n2n1 | 5.61
3 | CN(C)S(=O)(=O)c1ccc(C(=O)OCC(=O)NCc2ccco2)cc1 | 11.6
4 | O=C(Nc1ccccc1N1CCCCC1)C1=COCCO1 | -32.6
5 | Cc1noc(C)c1C(=O)OCC(=O)c1cc(C)n(Cc2ccccc2Cl)c1C | -7.65
6 | COC(=O)c1cc(NS(=O)(=O)c2cccc(Cl)c2)ccc1N1CCOCC1 | 2.66
7 | CCN(CC)CCCN(C(=O)c1ccccc1F)c1nc(-c2ccc(OC)cc2)cs1 | -71.4
8 | CCc1ccccc1N(CC(=O)N1CCN(c2ccccc2F)CC1)S(C)(=O)=O | 0.701
9 | OCCC1CN(Cc2cccn2-c2nccs2)CCN1CCc1ccccc1 (centres unmarked) | -73.6
10 | CCCc1[nH]n(-c2nc3ccccc3s2)c(=O)c1C=NCCN1CCOCC1 | -34.5
11 | CCOC(=O)C1CCN(S(=O)(=O)Cc2ccccc2)CC1 | -8.61
12 | O=C(c1ccco1)N1CCN(Cc2cc(=O)c(OCc3cccc(Cl)c3)co2)CC1 | -74.7
13 | Cc1cccc(C(=O)N2CCCCCC2)c1 | 2.61
14 | CC(C)n1c(NCc2nc3ccccc3n2C)nc2ccccc21 | -46.4
15 | CC(C)(C)OC(=O)NCCCCCNC(=O)c1[nH]cnc1C(=O)Nc1ccc(Cl)cc1 | -6.26
16 | COc1ccc(S(=O)(=O)N2CCCCC2)cc1NC(=O)CCCOc1ccccc1 | -9.13
17 | O=C(c1ccc([N+](=O)[O-])o1)N1CCN(Cc2ccccc2)CC1 | 2.99
18 | COc1ccc2[nH]c(=O)c(CN(CCO)S(=O)(=O)c3c(C)ccc4nsnc34)cc2c1 | -3.86
19 | O=C(CSc1nc(=O)n2ccccc2n1)N1N=C(c2cccs2)CC1c1ccc(F)cc1 (centres unmarked) | -52.2
20 | CN(C(=O)C1CCC(=O)N(CCc2ccc(Cl)cc2)C1)C1CCOCC1 (centres unmarked) | 10.7
21 | CN(CC(=O)Nc1cccc(F)c1)C(=O)C1CC(=O)N(Cc2ccco2)C1 (centres unmarked) | -8
22 | COc1ccc(C)cc1Cn1c(S(C)(=O)=O)nc2ccccc21 | -9.64

Row | SMILES | hERG current change (%, negative = inhibition) at 10uM [%]
23 | Cc1ccc2[nH]c3c(c2c1)CN(C)CC3.Cl | -5.01
24 | OC1(c2ccc(Cl)cc2)CCN(Cc2cn[nH]c2-c2ccccc2)CC1 | -77.7
25 | CN(Cc1ccccc1)C(=O)C1CCN(S(=O)(=O)c2cc([N+](=O)[O-])ccc2Cl)CC1 | -54.6
26 | O=C(NCCCn1ccnc1)C(Cc1ccc([N+](=O)[O-])cc1)N1C(=O)c2ccccc2C1=O (centres unmarked) | -62.3
27 | CCCCCn1c(=O)c(C(=O)Nc2ccccc2N)c(O)c2ccccc21 | 21.4
28 | CCn1c(COc2ccccc2)nnc1SCC(=O)Nc1ccc2c(c1)OCCO2 | -6.9
29 | COc1cc(/C=C(\C#N)c2ccccn2)ccc1OCC(=O)Nc1cccc(C(F)(F)F)c1.Cl | 0.582
30 | Nc1c(C(=O)c2ccc(Cl)cc2)sc2nc3c(cc12)CCC3 | 12
31 | c1ccc2c(c1)CCCC2NC1=NCCC1 (centres unmarked) | -2.53
32 | CCn1cc(C(=O)N2CCN(c3ccc(OC)cc3)CC2)c2cc(OC)c(OC)cc2c1=O | -33.8
33 | O=C(Nc1ccc(F)cc1F)N1CCCN(c2ccc(C(F)(F)F)cn2)CC1 | -12.4
34 | Cc1ccc(-n2c(C)nnc2SCC(=O)N2CCc3ccccc3C2)cc1 | -53.3
35 | Cc1cc(C)nc(Nc2ccc(N3CCOCC3)cc2)n1 | -5.99
36 | O=C(Cc1coc2cc3c(cc12)CCC3)OCc1cc(=O)n2c(n1)sc1ccccc12 | 4.53
37 | CCN1C(=C(C#N)C#N)C=Cc2ccccc21 | 15.8
38 | COc1ccc(CN2CCN(CCc3ccccc3)C(CCO)C2)cc1Cn1cncn1 (centres unmarked) | -35.8
39 | CCN(CCNC(=O)CN1CCN(Cc2ccc(Cl)cc2)C1=O)c1ccccc1 | -52
40 | CC1CN(Cc2ccc(C#N)cc2Cl)CC(C)O1.Cl (centres unmarked) | 0.479
41 | O=C(CCc1c[nH]c2ccccc12)NCc1ccco1 | 32.4
42 | Cc1ccc2cc3cc(C(=O)N4CC(C)CC(C)C4)oc3nc2c1 (centres unmarked) | 1.38
43 | O=C(Nc1ccc(C(F)(F)F)cc1)c1csc(-c2ccncc2)n1 | -25.4
44 | CSCC[C@H](NC(=O)Nc1ccc(S(N)(=O)=O)cc1)C(=O)O | 9.48
